# Measurements as given in PubChem BioAssay (EPA / NIEHS).
# “And” between values parts separate entries of the source, which are not always exact repeats. Identical values can stand only once. The source made the active and inactive calls. Rule for the calls: active = hit-call score of the fitted dose curve at least 0.9, where 1 is the maximum; inactive = score below 0.9.
# Read-out: Interleukin-1 alpha (IL1a), IL1A (gene 3552)
# Experiment: BSK_KF3CT_IL1a: BioMAP Diversity Plus: KF3CT Assay for Interleukin-1 alpha (IL1a) Biomarker Activity (AID 2283070)
# Conditions: primary human keratinocytes with fibroblasts; actives raise or lower the signal
# Experimental: BSK_KF3CT is a cell-based, multiplexed-readout assay that uses keratinocytes and foreskin fibroblasts, a human skin primary cell co-culture, with measurements taken at 24 hours after chemical dosing in a 96-well plate.BSK_KF3CT_IL1a is an assay component measured in the BSK_KF3CT assay. It measures IL-1a antibody related to regulation of gene expression using ELISA technology.Data from the assay component BSK_KF3CT_IL1a was analyzed into 1 assay endpoint. This assay endpoint, BSK_KF3CT_IL1a, was analyzed with bidirectional fitting relative to DMSO as the negative control and baseline of activity. Using a type of binding reporter, gain or loss-of-signal activity can be used to understand changes in the signaling as they relate to the gene IL1A. Furthermore, this assay endpoint can be referred to as a primary readout, because this assay has produced multiple assay endpoints where this one serves a signaling function. To generalize the intended target to other relatable targets, this assay endpoint is annotated to the cytokine intended target family, where the subfamily is interleukins.
# The levels of cell surface (or secreted, indicated by the prefix "s") biomarker endpoints were measured by ELISA. Overt cytotoxicity to cells in confluent adherent cultures (all systems other than the BT system) was assessed by measuring total protein levels using sulforhodamine B (SRB) staining in parallel cultures at the time of biomarker measurements, indicated as SRB endpoints. For proliferation assays for adherent cell types, individual cell types are cultured at sub-confluence and relative cell numbers quantified by SRB staining at time points optimized for each system (48 h: 3C and CASM3C systems; 72 h: BT and HDF3CGF systems; 96 h: SAg system). SRB was performed by staining cells with 0.1% SRB after fixation with 10% TCA and reading wells at 560 nm.Viability and proliferation of PBMC (T cells) was quantified by Alamar Blue reduction for the SAg and BT systems. For PBMC viability (referred to as PBMC Cytotoxicity within the assay endpoint names), cells were plated (75,000/well in a 96-well plate) and then chemical samples added for 1 h before addition of activators, SEB and TSST-1 (20 ng/mL final concentration each). Cells were incubated for 90 h. Then, Alamar Blue (20 uL/well) (Invitrogen, Cat DAL1100) was added for 6 h, and the plates were read with a fluorescence microplate reader at 546/580 nm (excitation/emission). For PBMC proliferation, cells were plated and activated as above but incubated for only 16 h prior to addition of Alamar Blue. Plates were read after 6 h.
Compound,outcome,AC50
CSc1nc(NC(C)C)nc(NC(C)C)n1,inactive,–
CCCCOC(=O)c1ccccc1C(=O)O,inactive,–
CCCSP(=O)(OCC)Oc1ccc(Br)cc1Cl (stereo not given),inactive,–
CSC1=N[C@@](C)(c2ccccc2)C(=O)N1Nc1ccccc1,inactive,–
CCOP(=S)(Oc1cnc(C(C)(C)C)nc1)OC(C)C (stereo not given),–,24.1 µM (active)
C#CC(C)(C)NC(=O)c1cc(Cl)cc(Cl)c1,inactive,–
CCc1cccc(CC)c1N(COC)C(=O)CCl,inactive,–
C[N+]1(C)CCCCC1,inactive,–
CNC(=O)Oc1cccc2c1OC(C)(C)O2,inactive,–
CSc1nnc(C(C)(C)C)c(=O)n1N,inactive,–
COP(=O)(OC)C(O)C(Cl)(Cl)Cl (stereo not given),inactive,–
CCc1cnc(C2=NC(C)(C(C)C)C(=O)N2)c(C(=O)O)c1 (stereo not given),inactive,–
C[Si](Cn1cncn1)(c1ccc(F)cc1)c1ccc(F)cc1,inactive,–
Cc1nn(-c2cc(NS(C)(=O)=O)c(Cl)cc2Cl)c(=O)n1C(F)F,inactive,–
Cc1ccn2nc(S(=O)(=O)Nc3c(F)cccc3F)nc2n1,inactive,–
CN(C)[C@@H]1C(=O)C(C(N)=O)=C(O)[C@@]2(O)C(=O)C3=C(O)c4c(O)cccc4[C@@](C)(O)[C@H]3[C@H](O)[C@@H]12,inactive,–
O=[N+]([O-])c1cc(C(F)(F)F)c(Cl)c([N+](=O)[O-])c1Nc1ncc(C(F)(F)F)cc1Cl,–,867 nM (active) and 6.33 µM (active)
COP(=O)(OC)OC(Br)C(Cl)(Cl)Br (stereo not given),–,27.1 µM (active)
CCCCN(CC)c1c([N+](=O)[O-])cc(C(F)(F)F)cc1[N+](=O)[O-],inactive,–
CCC(=NOC/C=C/Cl)C1=C(O)CC(C2CCOCC2)CC1=O (stereo not given),inactive,–

Compound,outcome,AC50
N#CSCSC#N,–,8.09 µM (active)
CCOP(=S)(OCC)SCCSCC,inactive,–
CCOP(=O)(OCC)Oc1cc(C)nc(C(C)C)n1,inactive,–
CN(C)NC(=O)CCC(=O)O,inactive,–
S=C1NCCN1,inactive,–
CC1(C(=O)Nc2ccc(O)c(Cl)c2Cl)CCCCC1,inactive,–
COP(=O)(NC(C)=O)SC (stereo not given),inactive,–
CC(C1CC1)C(O)(Cn1cncn1)c1ccc(Cl)cc1 (stereo not given),inactive,–
CCOP(=S)(OCC)OC(Cl)C(Cl)(Cl)Cl (stereo not given),inactive,–
CC1=NNC(=O)N(/N=C/c2cccnc2)C1,inactive,–
C#CCC1=C(C)C(OC(=O)C2C(C=C(C)C)C2(C)C)CC1=O (stereo not given),inactive,–
CCC(CC)Nc1c([N+](=O)[O-])cc(C)c(C)c1[N+](=O)[O-],inactive,–
Nc1c(Cl)cc([N+](=O)[O-])cc1Cl,inactive,–
CCCSP(=O)(OCC)SCCC,inactive,–
CC[C@H](C)[C@H]1O[C@]2(C=C[C@@H]1C)C[C@@H]1C[C@@H](C/C=C(\C)[C@@H](O[C@H]3C[C@H](OC)[C@@H](O[C@H]4C[C@H](OC)[C@@H](NC)[C@H](C)O4)[C@H](C)O3)[C@@H](C)/C=C/C=C3\CO[C@@H]4[C@H](O)C(C)=C[C@@H](C(=O)O1)[C@]34O)O2,–,5.84 µM (active)
CCOC(=O)CC(SP(=O)(OC)OC)C(=O)OCC (stereo not given),inactive,–
CCOP(=O)(SC(C)CC)N1CCSC1=O (stereo not given),inactive,–
CCCCOC(=O)[C@@H](C)Oc1ccc(Oc2ccc(C#N)cc2F)cc1,inactive,–
CC(=NC#N)N(C)Cc1ccc(Cl)nc1,inactive,–
Nc1nc(N)nc(NC2CC2)n1,inactive,–
